Source: PubChem BioAssay (EPA / NIEHS)
Records with an inconclusive call do not appear. Some compounds were tested as several samples or in several runs, with calls that do not always agree. Activity calls are given as the source filed them. How the source made its calls, unless noted: active means hit-call score of the fitted dose curve at least 0.9, where 1 is the maximum; inconclusive means response in the unintended direction; inactive means score below 0.9.

How the values were obtained:
[1] = molecular target: human Peroxisome Proliferator-activated Receptor delta (PPARd), PPARD (gene 5467) (UniProt Q03181); assay: ATG_PPARd_TRANS: Attagene TRANS-FACTORIAL HepG2 Assay for human Peroxisome Proliferator-activated Receptor delta (PPARd) (AID 2283002)
Method in brief: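 Transient HepG2 transfection (multiple GAL4-UAS RTUs, chimeric receptor-Gal4); 24 h dosing; total RNA → oligo(dT) RT → PCR → 6-FAM primer extension → HpaI cut → CE. Positive direction vs DMSO.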

[2] = molecular target: Peroxisome proliferator-activated receptor gamma (Homo sapiens) (UniProt P37231); assay: ATG_PPARg_TRANS: Attagene TRANS-FACTORIAL HepG2 Assay for human Peroxisome Proliferator-activated Receptor-gamma (PPARg) (AID 2283007)
Method in brief: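 A TRANS-format multiplexed reporter assay measures activity of an exogenous chimeric NR-Gal4 protein in HepG2 cells. After 24 h of chemical exposure, reporter transcripts are amplified, fluorescently labelled and sized by capillary electrophoresis, with gain of signal scored against DMSO.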

[3] = molecular target: Nuclear receptor subfamily 1 group I member 2 (Homo sapiens) (UniProt O75469); assay: ATG_PXR_TRANS: Attagene TRANS-FACTORIAL HepG2 Assay for human Pregnane X Receptor (PXR) (AID 2283008)
Method in brief: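 Transient HepG2 transfectants carrying multiplexed reporter transcription units; PXR activity read through a Gal4 chimera. 24 h exposure. RT-PCR/CE fluorescence; upward curve fit referenced to DMSO.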

[4] = molecular target: human RAR-related Orphan Receptor beta (RORb), RORB (gene 6096) (UniProt Q92753); assay: ATG_RORb_TRANS: Attagene TRANS-FACTORIAL HepG2 Assay for human RAR-related Orphan Receptor beta (RORb) (AID 2283010)
Method in brief: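 Multiplexed transcription-factor reporter assay: HepG2 cells transiently carrying NR-Gal4/GAL4-UAS constructs, 24 h treatment, mRNA quantified by RT-PCR plus capillary electrophoresis fluorescence; activity scored as induction over DMSO.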

[5] = molecular target: human RAR-related Orphan Receptor gamma (RORg), RORC (gene 6097) (UniProt P51449); assay: ATG_RORg_TRANS: Attagene TRANS-FACTORIAL HepG2 Assay for human RAR-related Orphan Receptor gamma (RORg) (AID 2283011)
Method in brief: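 Transient MRTU transfection of HepG2 (TRANS format, exogenous NR-Gal4 chimera). 24 h dosing. Total RNA → oligo(dT) RT → PCR → 6-FAM labelling → HpaI cut → CE. Gain vs DMSO.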

[6] = molecular target: human Thyroid Receptor alpha (THRa1), THRA (gene 7067) (UniProt P10827); assay: ATG_THRa1_TRANS: Attagene TRANS-FACTORIAL HepG2 Assay for human Thyroid Receptor alpha (THRa1) (AID 2283014)
Method in brief: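 Transient HepG2 transfection, NR-Gal4 chimera driving GAL4-UAS reporters; 24 h compound exposure; total RNA, oligo(dT) RT, PCR, fluorescent primer extension, capillary electrophoresis. Upward direction vs DMSO control.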

[7] = molecular target: human Peroxisome Proliferator-activated Receptor alpha (PPARa), PPARA (gene 5465) (UniProt Q07869); assay: ATG_PPARa_TRANS: Attagene TRANS-FACTORIAL HepG2 Assay for human Peroxisome Proliferator-activated Receptor alpha (PPARa) (AID 2283001)
Method in brief: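 Transfected HepG2 cells treated with test chemical for 24 h. RNA isolated, reverse-transcribed with oligo(dT), PCR-amplified, FAM-labelled and HpaI-digested. Fragments sized by capillary electrophoresis; gain-of-signal fit relative to DMSO.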

[8] = molecular target: human Retinoic Acid Receptor beta (RARb), RARB (gene 5915) (UniProt P10826); assay: ATG_RARb_TRANS: Attagene TRANS-FACTORIAL HepG2 Assay for human Retinoic Acid Receptor beta (AID 2283004)
Method in brief: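 Readout is reporter mRNA induction: RNA reverse-transcribed, PCR-amplified, FAM-labelled, HpaI-cut and resolved by capillary electrophoresis. Transiently transfected HepG2 cells carrying exogenous NR–Gal4 chimeras were dosed for 24 h; activity fitted upward relative to DMSO.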

[9] = molecular target: human Retinoic Acid Receptor gamma (RARg), RARG (gene 5916) (UniProt P13631); assay: ATG_RARg_TRANS: Attagene TRANS-FACTORIAL HepG2 Assay for human Retinoic Acid Receptor gamma (RARg) (AID 2283009)
Method in brief: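 Gain-of-signal relative to DMSO is reported from fluorescent capillary electrophoresis of RT-PCR reporter products. These came from HepG2 cells expressing transfected RARg-GAL4 chimeras with UAS reporters, harvested 24 h after dosing.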

[10] = molecular target: human Retinoid X Receptor beta (RXRb), RXRB (gene 6257) (UniProt P28702); assay: ATG_RXRb_TRANS: Attagene TRANS-FACTORIAL HepG2 Assay for human Retinoid X Receptor beta (RXRb) (AID 2283013)
Method in brief: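 After a 24 h incubation with test chemical, transfected HepG2 cells carrying NR-Gal4 fusions and GAL4-UAS reporter transcription units yield RNA whose reporter cDNA is FAM-labelled, HpaI-cut and sized by capillary electrophoresis; increases over DMSO are scored.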

[11] = BSK_4H_Eotaxin3: BioMAP Diversity Plus: 4H Assay for Eotaxin 3 Biomarker Activity (AID 2283000; active means hit-call score of the fitted dose curve at least 0.9, where 1 is the maximum; inactive means score below 0.9;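 further: CCL26 protein level quantified by ELISA in parallel with SRB cytotoxicity check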); details: primary human endothelial cells (HUVEC); actives raise or lower the signal
Method in brief: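 Readout is Eotaxin-3 (CCL26) level by ELISA in primary human umbilical vein endothelial cells harvested 24 h after chemical exposure; activity fitted in both directions against DMSO control.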

[12] = read-out: Intercellular Adhesion Molecule 1 (ICAM1), ICAM1 (gene 3383); assay: BSK_3C_ICAM1: BioMAP Diversity Plus: 3C Assay for Intercellular Adhesion Molecule 1 (ICAM1) Biomarker Activity (AID 2283003; active means hit-call score of the fitted dose curve at least 0.9, where 1 is the maximum; inactive means score below 0.9); details: primary human endothelial cells (HUVEC); actives raise or lower the signal
Method in brief: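 Using DMSO as baseline, bidirectional curve fitting was applied to ICAM-1 ELISA signals from HUVEC in the 3C system, measured 24 h after compound addition.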

[13] = BSK_3C_Proliferation: Cell Proliferation Assessment in the BioMAP Diversity Plus: 3C Assay (AID 2283006; active means hit-call score of the fitted dose curve at least 0.9, where 1 is the maximum; inactive means score below 0.9); details: primary human endothelial cells (HUVEC)
Method in brief: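 Measured here: sulforhodamine B (0.1%) staining of TCA-fixed sub-confluent umbilical vein endothelial cultures 48 h post-dosing, absorbance 560 nm. DMSO served as negative control and baseline; both signal gain and loss were modelled.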

[14] = read-out: E-selectin (Homo sapiens) (UniProt P16581); assay: BSK_3C_Eselectin: BioMAP Diversity Plus: 3C Assay for Eselectin Biomarker Activity (AID 2283015; active means hit-call score of the fitted dose curve at least 0.9, where 1 is the maximum; inactive means score below 0.9;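 further: cell surface E-selectin protein quantified by ELISA 24 h after dosing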); details: primary human endothelial cells (HUVEC); actives raise or lower the signal
Method in brief: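 HUVEC, 3C stimulation; compound exposure 24 h; E-selectin by ELISA; gain- or loss-of-signal fitted bidirectionally vs DMSO baseline.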

[15] = read-out: Interleukin-1 alpha (IL1a), IL1A (gene 3552); assay: BSK_BE3C_IL1a: BioMAP Diversity Plus: BE3C Assay for Interleukin-1 alpha (IL1a) Biomarker Activity (AID 2283016; active means hit-call score of the fitted dose curve at least 0.9, where 1 is the maximum; inactive means score below 0.9); details: primary human bronchial epithelial cells; actives raise or lower the signal
Method in brief: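 Measured in human lung primary bronchial epithelial cells: IL-1a by ELISA at 24 h after dosing, with bidirectional fitting against DMSO.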

[16] = read-out: Monocyte Chemoattractant Protein-1 (MCP1), CCL2 (gene 6347); assay: BSK_3C_MCP1: BioMAP Diversity Plus: 3C Assay for Monocyte Chemoattractant Protein-1 (MCP1) Biomarker Activity (AID 2283017; active means hit-call score of the fitted dose curve at least 0.9, where 1 is the maximum; inactive means score below 0.9); details: primary human endothelial cells (HUVEC); actives raise or lower the signal
Method in brief: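 HUVEC, 3C system; 24 h chemical exposure; MCP-1 by ELISA; bidirectional curve fit vs DMSO baseline.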

[17] = read-out: Monocyte Chemoattractant Protein-1 (MCP1), CCL2 (gene 6347); assay: BSK_4H_MCP1: BioMAP Diversity Plus: 4H Assay for Monocyte Chemoattractant Protein-1 (MCP1) Biomarker Activity (AID 2283018; active means hit-call score of the fitted dose curve at least 0.9, where 1 is the maximum; inactive means score below 0.9); details: primary human endothelial cells (HUVEC); actives raise or lower the signal
Method in brief: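 Primary human umbilical vein endothelium is exposed to chemical for 24 h before MCP-1 is assayed by ELISA. Concentration-response fitted bidirectionally relative to DMSO.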

[18] = read-out: Human Leukocyte Antigen - DR isotype (HLADR), HLA-DRA (gene 3122); assay: BSK_3C_HLADR: BioMAP Diversity Plus: 3C Assay for Human Leukocyte Antigen - DR isotype (HLADR) Biomarker Activity (AID 2283019; active means hit-call score of the fitted dose curve at least 0.9, where 1 is the maximum; inactive means score below 0.9;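 further: ELISA of cell-surface HLA-DR on HUVEC 24 h after dosing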); details: primary human endothelial cells (HUVEC); actives raise or lower the signal
Method in brief: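 HUVEC, 3C stimulation, 24 h post-dose; HLA-DR by ELISA; bidirectional curve fit vs DMSO baseline; gain or loss of signal scored.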

[19] = read-out: Interleukin-8 (IL8), CXCL8 (gene 3576); assay: BSK_3C_IL8: BioMAP Diversity Plus: 3C Assay for Interleukin-8 (IL8) Biomarker Activity (AID 2283020; active means hit-call score of the fitted dose curve at least 0.9, where 1 is the maximum; inactive means score below 0.9); details: primary human endothelial cells (HUVEC); actives raise or lower the signal
Method in brief: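 Using DMSO-treated wells as the baseline, bidirectional curve fitting was applied to ELISA-measured IL-8 from human umbilical vein endothelial cultures sampled 24 h after compound addition.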

[20] = molecular target: Retinoic acid receptor RXR-alpha (Homo sapiens) (UniProt P19793); assay: ATG_RXRa_TRANS: Attagene TRANS-FACTORIAL HepG2 Assay for human Retinoid X Receptor alpha (RXRa) (AID 2283012)
Method in brief: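 Chimeric NR-GAL4 trans-activation in HepG2, 24 h treatment; reporter transcripts quantified by fluorescence on capillary electrophoresis, analysed for upward change from DMSO.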

Measured: AC50

human RAR-related Orphan Receptor gamma (RORg), RORC (gene 6097), sequence (P51449 whole entry, looked up, the tested form may be a part): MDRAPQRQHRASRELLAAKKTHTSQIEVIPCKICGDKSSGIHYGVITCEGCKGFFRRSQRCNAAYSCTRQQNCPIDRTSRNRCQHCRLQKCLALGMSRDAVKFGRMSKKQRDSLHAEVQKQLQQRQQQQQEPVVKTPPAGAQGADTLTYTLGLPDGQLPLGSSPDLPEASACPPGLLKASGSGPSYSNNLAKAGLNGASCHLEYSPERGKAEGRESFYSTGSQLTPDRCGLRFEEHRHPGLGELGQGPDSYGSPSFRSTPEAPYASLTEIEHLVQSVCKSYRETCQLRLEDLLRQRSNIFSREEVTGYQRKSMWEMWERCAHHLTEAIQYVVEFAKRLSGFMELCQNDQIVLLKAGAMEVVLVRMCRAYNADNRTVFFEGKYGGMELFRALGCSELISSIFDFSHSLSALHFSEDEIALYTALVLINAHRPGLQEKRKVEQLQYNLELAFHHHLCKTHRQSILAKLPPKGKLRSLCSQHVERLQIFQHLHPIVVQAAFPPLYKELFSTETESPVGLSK
human Retinoid X Receptor beta (RXRb), RXRB (gene 6257), sequence (P28702 whole entry, looked up, the tested form may be a part): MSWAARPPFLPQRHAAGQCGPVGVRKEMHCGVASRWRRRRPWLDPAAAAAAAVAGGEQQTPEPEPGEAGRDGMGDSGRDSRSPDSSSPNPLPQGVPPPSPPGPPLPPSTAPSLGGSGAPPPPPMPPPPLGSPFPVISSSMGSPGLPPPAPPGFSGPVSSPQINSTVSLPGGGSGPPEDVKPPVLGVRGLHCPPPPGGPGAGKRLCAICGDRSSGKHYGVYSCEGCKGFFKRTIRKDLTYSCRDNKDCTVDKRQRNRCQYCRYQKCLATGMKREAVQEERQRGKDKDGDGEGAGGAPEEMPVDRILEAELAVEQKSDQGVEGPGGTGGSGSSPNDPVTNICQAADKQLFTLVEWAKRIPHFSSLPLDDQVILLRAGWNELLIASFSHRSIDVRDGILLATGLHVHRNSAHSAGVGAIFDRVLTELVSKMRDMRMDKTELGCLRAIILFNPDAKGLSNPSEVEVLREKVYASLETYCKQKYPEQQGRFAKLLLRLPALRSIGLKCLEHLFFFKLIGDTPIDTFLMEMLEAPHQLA
human Retinoic Acid Receptor gamma (RARg), RARG (gene 5916), sequence (P13631 whole entry, looked up, the tested form may be a part): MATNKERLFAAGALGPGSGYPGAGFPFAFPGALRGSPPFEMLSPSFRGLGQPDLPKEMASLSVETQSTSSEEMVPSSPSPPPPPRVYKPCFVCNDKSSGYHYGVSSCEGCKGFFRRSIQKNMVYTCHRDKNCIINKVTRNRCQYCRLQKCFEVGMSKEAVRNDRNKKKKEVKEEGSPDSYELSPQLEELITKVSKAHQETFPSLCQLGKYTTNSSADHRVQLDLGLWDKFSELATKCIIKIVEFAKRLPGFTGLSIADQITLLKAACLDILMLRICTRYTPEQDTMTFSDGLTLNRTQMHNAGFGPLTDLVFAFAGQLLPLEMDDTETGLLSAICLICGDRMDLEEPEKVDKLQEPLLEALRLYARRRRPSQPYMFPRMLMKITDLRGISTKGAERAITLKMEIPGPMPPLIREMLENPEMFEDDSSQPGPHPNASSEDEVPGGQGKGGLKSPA
Nuclear receptor subfamily 1 group I member 2 (Homo sapiens), sequence (O75469 whole entry, looked up, the tested form may be a part): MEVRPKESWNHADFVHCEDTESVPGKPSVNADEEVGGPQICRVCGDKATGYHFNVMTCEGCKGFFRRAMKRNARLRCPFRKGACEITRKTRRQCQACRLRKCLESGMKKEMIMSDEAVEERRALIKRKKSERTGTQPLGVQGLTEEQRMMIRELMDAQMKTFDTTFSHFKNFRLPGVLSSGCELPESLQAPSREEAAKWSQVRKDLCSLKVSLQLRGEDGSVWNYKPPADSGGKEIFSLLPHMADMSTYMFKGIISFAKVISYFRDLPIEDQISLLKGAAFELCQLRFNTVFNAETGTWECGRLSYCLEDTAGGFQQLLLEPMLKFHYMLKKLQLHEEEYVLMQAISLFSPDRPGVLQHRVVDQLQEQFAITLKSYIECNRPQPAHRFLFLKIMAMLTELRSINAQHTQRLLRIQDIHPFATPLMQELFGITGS
Peroxisome proliferator-activated receptor gamma (Homo sapiens), sequence (P37231 whole entry, looked up, the tested form may be a part): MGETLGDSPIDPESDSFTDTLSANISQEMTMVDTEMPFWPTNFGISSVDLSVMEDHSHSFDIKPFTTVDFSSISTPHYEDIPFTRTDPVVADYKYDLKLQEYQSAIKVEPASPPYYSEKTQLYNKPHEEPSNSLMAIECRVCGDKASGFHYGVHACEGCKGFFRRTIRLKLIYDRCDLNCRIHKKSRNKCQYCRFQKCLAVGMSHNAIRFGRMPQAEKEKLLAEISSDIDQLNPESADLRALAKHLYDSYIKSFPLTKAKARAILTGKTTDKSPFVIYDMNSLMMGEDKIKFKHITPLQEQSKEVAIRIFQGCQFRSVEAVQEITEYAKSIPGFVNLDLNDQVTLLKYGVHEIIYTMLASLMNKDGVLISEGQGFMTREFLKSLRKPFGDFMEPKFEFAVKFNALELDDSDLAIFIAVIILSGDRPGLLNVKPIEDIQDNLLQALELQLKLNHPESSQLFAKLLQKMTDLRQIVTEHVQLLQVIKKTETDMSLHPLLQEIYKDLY
human Retinoic Acid Receptor beta (RARb), RARB (gene 5915), sequence (P10826 whole entry, looked up, the tested form may be a part): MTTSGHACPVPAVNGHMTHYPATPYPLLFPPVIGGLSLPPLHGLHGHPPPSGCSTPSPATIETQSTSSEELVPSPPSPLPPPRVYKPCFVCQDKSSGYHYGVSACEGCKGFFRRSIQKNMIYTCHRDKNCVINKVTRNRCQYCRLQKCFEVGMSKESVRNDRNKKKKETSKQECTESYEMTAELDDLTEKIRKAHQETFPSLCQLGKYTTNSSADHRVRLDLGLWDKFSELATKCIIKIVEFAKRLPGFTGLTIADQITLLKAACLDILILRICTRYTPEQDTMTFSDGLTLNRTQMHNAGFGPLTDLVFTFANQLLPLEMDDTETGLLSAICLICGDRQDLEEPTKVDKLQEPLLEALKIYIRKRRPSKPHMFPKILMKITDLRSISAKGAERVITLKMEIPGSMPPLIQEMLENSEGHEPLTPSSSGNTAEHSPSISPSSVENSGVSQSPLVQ
Retinoic acid receptor RXR-alpha (Homo sapiens), sequence (P19793 whole entry, looked up, the tested form may be a part): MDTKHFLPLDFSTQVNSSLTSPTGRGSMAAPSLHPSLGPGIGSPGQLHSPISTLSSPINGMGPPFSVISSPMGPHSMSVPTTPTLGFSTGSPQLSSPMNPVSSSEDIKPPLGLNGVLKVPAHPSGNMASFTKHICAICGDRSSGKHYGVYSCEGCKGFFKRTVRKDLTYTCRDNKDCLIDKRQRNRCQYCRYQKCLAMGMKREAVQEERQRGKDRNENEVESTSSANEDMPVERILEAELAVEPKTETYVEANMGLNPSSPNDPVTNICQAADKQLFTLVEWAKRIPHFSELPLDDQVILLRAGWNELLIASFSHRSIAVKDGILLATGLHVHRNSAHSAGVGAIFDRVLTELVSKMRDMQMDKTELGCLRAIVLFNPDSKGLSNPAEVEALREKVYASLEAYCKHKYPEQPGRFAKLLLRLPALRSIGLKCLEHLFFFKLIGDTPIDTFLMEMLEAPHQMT
human RAR-related Orphan Receptor beta (RORb), RORB (gene 6096), sequence (Q92753 whole entry, looked up, the tested form may be a part): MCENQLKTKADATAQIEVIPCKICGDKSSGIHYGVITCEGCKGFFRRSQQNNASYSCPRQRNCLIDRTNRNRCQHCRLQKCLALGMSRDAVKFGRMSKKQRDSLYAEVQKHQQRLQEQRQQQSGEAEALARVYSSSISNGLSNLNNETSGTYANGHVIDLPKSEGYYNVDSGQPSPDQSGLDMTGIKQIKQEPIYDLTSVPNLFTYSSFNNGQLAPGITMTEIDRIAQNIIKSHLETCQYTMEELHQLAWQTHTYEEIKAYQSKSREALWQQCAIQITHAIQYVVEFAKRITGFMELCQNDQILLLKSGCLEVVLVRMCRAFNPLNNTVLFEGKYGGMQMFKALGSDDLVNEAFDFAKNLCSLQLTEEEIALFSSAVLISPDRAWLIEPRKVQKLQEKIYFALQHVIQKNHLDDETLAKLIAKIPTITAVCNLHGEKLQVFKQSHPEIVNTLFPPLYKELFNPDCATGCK
human Thyroid Receptor alpha (THRa1), THRA (gene 7067), sequence (P10827 whole entry, looked up, the tested form may be a part): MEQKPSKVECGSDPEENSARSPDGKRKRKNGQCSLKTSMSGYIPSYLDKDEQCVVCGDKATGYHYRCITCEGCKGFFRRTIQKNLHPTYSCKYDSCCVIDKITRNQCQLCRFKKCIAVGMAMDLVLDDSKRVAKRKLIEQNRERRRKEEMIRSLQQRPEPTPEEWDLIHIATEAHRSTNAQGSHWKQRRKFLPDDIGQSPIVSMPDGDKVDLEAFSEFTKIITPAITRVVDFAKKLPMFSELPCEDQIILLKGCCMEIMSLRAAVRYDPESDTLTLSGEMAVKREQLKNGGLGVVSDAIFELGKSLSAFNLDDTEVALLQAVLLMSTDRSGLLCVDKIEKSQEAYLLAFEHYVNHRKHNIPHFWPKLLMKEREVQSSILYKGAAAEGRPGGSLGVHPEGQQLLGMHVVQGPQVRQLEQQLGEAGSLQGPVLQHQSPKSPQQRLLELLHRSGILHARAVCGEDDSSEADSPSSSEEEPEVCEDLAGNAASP
human Peroxisome Proliferator-activated Receptor alpha (PPARa), PPARA (gene 5465), sequence (Q07869 whole entry, looked up, the tested form may be a part): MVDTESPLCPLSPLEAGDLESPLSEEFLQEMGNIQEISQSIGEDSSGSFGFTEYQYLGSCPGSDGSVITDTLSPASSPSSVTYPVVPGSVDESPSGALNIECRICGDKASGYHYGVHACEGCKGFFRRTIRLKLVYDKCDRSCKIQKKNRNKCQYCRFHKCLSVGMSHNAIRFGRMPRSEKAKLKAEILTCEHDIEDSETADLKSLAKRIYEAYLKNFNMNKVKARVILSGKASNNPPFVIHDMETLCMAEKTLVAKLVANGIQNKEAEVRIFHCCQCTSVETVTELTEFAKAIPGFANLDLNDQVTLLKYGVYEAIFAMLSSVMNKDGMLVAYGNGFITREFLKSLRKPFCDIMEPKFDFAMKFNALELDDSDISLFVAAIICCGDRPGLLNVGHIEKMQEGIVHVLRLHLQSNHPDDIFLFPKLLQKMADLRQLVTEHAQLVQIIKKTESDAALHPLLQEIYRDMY

COC(OC(C)=O)c1ccccc1 (stereo not given)
inactive: [1] | [2] | [3] | [4] | [5] | [6]

O=S(=O)(O)c1ccc2ccccc2c1
active: [3] 21 µM
inactive: [7] | [1] | [2] | [3] | [4] | [6]

Cc1cc(C)cc(O)c1
inactive: [7] | [8] | [2] | [3] | [9] | [4] | [6]

CCCCCCS
inactive: [2] | [3] | [9] | [5]

[Co]
active: [3] 22.1 µM
inactive: [2] | [9] | [4] | [5] | [10] | [6]

CC(C)c1ccccc1N
inactive: [7] | [8] | [2] | [3] | [4] | [10]

CCCCCCC(C)OC(=O)CCCCC(=O)OC(C)CCCCCC (stereo not given)
inactive: [11] | [12] | [13] | [2] | [3] | [14] | [15] | [16] | [17] | [18] | [19]

CC(Cc1ccc(O)c(O)c1)C(C)Cc1ccc(O)c(O)c1 (stereo not given)
inactive: [5]
active: [2] 19.3 µM | [3] 6.87 µM

CCC(=O)OCCc1ccccc1
inactive: [3] | [4] | [20] | [6]

Nc1ccc(S(=O)(=O)Nc2nccs2)cc1
inactive: [7] | [2] | [3] | [9] | [4] | [10]

Nc1cc(Cl)c(N)c(Cl)c1
inactive: [9] | [4] | [5] | [20] | [10] | [6]
active: [8] 26.5 µM | [2] 38.7 µM | [3] 19.8 µM

O=C(OCCOCCOCCOC(=O)c1ccccc1)c1ccccc1
inactive: [8] | [2] | [5] | [10]

O=C(C=Cc1ccccc1)OCC=Cc1ccccc1
inactive: [7] | [4] | [20] | [6]
active: [2] 0.641 µM | [3] 23.9 µM

CN(C)Cc1ccccc1O
inactive: [1] | [2] | [3] | [10] | [6]

c1ccc(-c2ccccc2-c2ccccc2)cc1
inactive: [1] | [2] | [4]
active: [3] 27 µM

C(=C(c1ccccc1)c1ccccc1)c1ccccc1
active: [3] 7.71 µM | [10] 6.11 µM
inactive: [1] | [2] | [9] | [4] | [6]

c1ccc(B(c2ccccc2)c2ccccc2)cc1
inactive: [1] | [20] | [6]
active: [2] 33.9 µM | [3] 4.69 µM | [10] 100 µM

COC(=O)C1CCC(C(=O)OC)CC1 (stereo not given)
inactive: [8] | [2] | [3] | [9] | [10] | [6]
